Screening data from PubChem.
CYP2C19 act: human CYP2C19 activators, primary screen, biochemical, luminescence | Cytochrome P450 2C19 (Homo sapiens), P33261 | recombinant CYP2C19, luciferin-H EGE luminescence; stronger effect = higher value; 0 = fully inhibited enzyme, 1 = untreated enzyme | activation factor at 5 µM | 96,000 tested, under 10 active | AID 1025, 2008;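 active = activation factor of at least 2 at 5 µM in the primary screen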;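 note: 0 = wells with 2.5 mM tranylcypromine and 1 = vehicle-only wells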
Target sequence (P33261 whole entry, looked up): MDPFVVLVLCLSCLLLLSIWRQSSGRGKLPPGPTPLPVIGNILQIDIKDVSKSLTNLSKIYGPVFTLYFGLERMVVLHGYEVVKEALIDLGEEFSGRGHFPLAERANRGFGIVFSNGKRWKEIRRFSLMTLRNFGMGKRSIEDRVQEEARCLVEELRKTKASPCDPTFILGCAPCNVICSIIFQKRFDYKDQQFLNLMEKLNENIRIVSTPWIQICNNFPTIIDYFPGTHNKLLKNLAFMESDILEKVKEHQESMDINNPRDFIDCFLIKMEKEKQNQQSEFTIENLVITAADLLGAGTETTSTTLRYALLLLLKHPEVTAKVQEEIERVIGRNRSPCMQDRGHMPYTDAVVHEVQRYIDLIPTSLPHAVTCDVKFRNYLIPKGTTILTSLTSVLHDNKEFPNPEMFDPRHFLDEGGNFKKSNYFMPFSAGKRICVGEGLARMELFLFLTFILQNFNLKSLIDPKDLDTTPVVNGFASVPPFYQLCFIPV
PostGolgi yeast: phenotypic screen on post-Golgi transport, primary screen; 98,000 tested, 0.9% active; post-Golgi transport phenotypic cell assay; AID 739, 2007; inhibition, % at 10 µM;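 note: yeast cells grown in 1536-well plates; yeast grown about 18 h at 30C before absorbance read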
PostGolgi ctrl: growth inhibition of yeast control strain, primary screen, counter-screen for post-Golgi transport modulator project | efflux-deficient yeast background strain, growth absorbance A615, 16 h | inhibition, % at 10 µM | 98,000 tested, 5% active
CYP2C9 inh: blockers of cytochrome P450 2C9 activity – biochemical, luminescence, ADME assay, primary screen | P11712 | CYP2C9 Supersomes, luciferin-H conversion | inhibition, % at 5 µM | 96,000 tested, 20% active;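 active = blocking of liver enzyme CYP2C9 beyond about 50% at 5 µM, limit read from the data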
CYP2C19 inh: blockers of cytochrome P450 2C19 activity – biochemical, luminescence, ADME assay, primary screen; P33261; CYP2C19 Supersomes, luciferin-H EGE luminescence, 30 min; inhibition, % at 5 µM; 96,000 tested, 21% active; AID 778, 2007;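 active = CYP2C19 inhibition above a set limit at 5 µM in the primary screen, cut at about 50% in these data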;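 note: plate controls were negative control wells for no effect and 2.5 mM tranylcypromine positive control for full effect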
CYP2C9 act: human CYP2C9 activators, primary screen, biochemical, luminescence | 96,000 tested, 1.4% active | recombinant CYP2C9, luciferin-H conversion; stronger effect = higher value; factor 1 = untreated enzyme, 0 = blocked | AID 1024, 2008 | activation factor at 5 µM;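 active = activation factor of 2 or more for CYP2C9 at a 5 µM dose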;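 note: 0 = sulfaphenazole-blocked wells and 1 = vehicle-only wells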
* marks the source's active call; other numbers are inactive results; x = no result given. The list is not random: actives were taken first. Their share in the collection is about 32%. Cut-off read from the data, not from the text of the source, unless noted: active = inhibition above about 30%; inactive = the rest.

SMILES	CYP2C19 act	PostGolgi yeast	PostGolgi ctrl	CYP2C9 inh	CYP2C19 inh	CYP2C9 act
CSC(=NC#N)N1CCN(c2cccc(Cl)c2)CC1	0	0	8	33	95*	0.7
CCOC(=O)Cc1csc(NC(=O)c2c(O)c3ccccc3n(CC(C)C)c2=O)n1	1.2	2	32*	-21	-23	1.2
COc1cccc(-c2ccc(C#N)c(SCC(=O)NCCc3cccc(Cl)c3)n2)c1	0.2	-1	9	64*	82*	0.4
Cc1ccc(-c2cc(C(=O)NCCN3CCOCC3)no2)cc1	0.9	-5	30*	6	11	0.9
CCOC(=O)C1=C(C)OC(N)=C(C#N)C1c1cc(C)sc1C (configuration not stated)	0.1	0	9	36	92*	0.6
O=C(CCCCCn1c(=O)[nH]c2ccsc2c1=O)NCc1ccc(F)cc1	0.6	8	15	88*	35	0.1
COc1cc(C2NC(=O)NC(C)=C2C(=O)OC2CCCC(C)C2)ccc1O (configuration not stated)	0.9	7	3	16	9	0.8
CCc1ccccc1OCC(=O)Nc1ccc(S(N)(=O)=O)cc1	0.9	-22	5	-34	13	1.3
CC12CCC(C(=O)N3CCN(Cc4ccccc4)CC3)(OC1=O)C2(C)C (configuration not stated)	0.3	2	8	67*	72*	0.3
O=S(=O)(c1ccc2c(c1)OCCO2)N1CCC(c2nc3ccc(Cl)cc3[nH]2)CC1	0.2	-6	-4	-111	84*	2.1*
CCn1c(SCC(=O)Nc2ccccc2N2CCCCC2)nc2c1c(=O)n(C)c(=O)n2C	0.6	14	14	79*	39	0.2
O=C1CCc2cc(S(=O)(=O)N3CCC(C(=O)NC4CCCC4)CC3)ccc2N1	0.9	1	5	52*	15	0.5
Brc1ccc(-c2nc(-c3cccnc3)no2)o1	0.1	-3	-4	47	85*	0.5
CCOc1ccc(N=C(NC#N)SCC(=O)NC2CC2)cc1	0.6	14	1	-13	39	1.1
O=C1CN(C(=O)OCc2ccccc2)c2ccccc2N1	0.3	-4	2	43	69*	0.6
Cc1ccc(S(=O)(=O)N2CCN(S(=O)(=O)c3ccc4c(c3)OCCO4)CC2)cc1	1.1	5	12	-10	-14	1.1
CO/N=C/c1ccc(Sc2ccc(C)cc2)c([N+](=O)[O-])c1	1	23	16	10	-2	0.9
CCN1CCN(C(c2cccs2)C(C)NC(=O)c2c(F)cccc2F)CC1 (configuration not stated)	0.9	-2	-2	-10	11	1.1
COc1ccc(C2CC(C(F)(F)F)n3nc(C(=O)NCCCn4ccnc4)cc3N2)cc1OC (configuration not stated)	0.9	-5	0	29	8	0.7
O=C(C1CCN(S(=O)(=O)c2cccc3cccnc23)CC1)N1CCN(c2ccccc2)CC1	0.6	-5	-8	-92	41	1.9
CCN(CC)CCNC(=O)CCc1n[nH]c(=O)c2ccccc12	1	0	5	5	4	1
CC1=CC(C)(C)N(C(=O)CSc2ncn[nH]2)c2ccccc21	0.5	8	-5	8	48	0.9
COc1ccccc1-n1cnc2cc(NCc3cccs3)ccc21	0.3	10	5	-70	70*	1.7
Cc1ccc(Nc2nc(N)nc(CN3CCN(C(=O)c4ccco4)CC3)n2)cc1Cl	0.2	4	6	85*	78*	0.2
O=Cc1cccn1Cc1ccc(Cl)cc1Cl	0.9	4	7	-19	11	1.2
SMILES	CYP2C19 act	PostGolgi yeast	PostGolgi ctrl	CYP2C9 inh	CYP2C19 inh	CYP2C9 act
CCn1cc(C2=NOC(C(=O)Nc3cc(C)nn3-c3ccccc3)C2)c(C)n1 (configuration not stated)	1.1	-12	4	-8	-12	1.1
O=S(=O)(Nc1cccnc1)c1cccs1	1	-4	0	8	-2	0.9
Cc1ccc(N2C(=O)c3ccc(C(=O)N4CCN(c5ccccc5F)CC4)cc3C2=O)cc1	0.9	-2	11	6	9	0.9
O=C(CCCCCn1c(SCC(=O)c2ccccc2)nc2ccccc2c1=O)NCc1ccco1	0.2	-6	10	98*	82*	0
CN(Cc1ccccc1)C(=O)C1CCCN(Cc2ccc(Cl)cc2)C1 (configuration not stated)	0.8	9	6	12	25	0.9
CN(CC(=O)Nn1cnnc1)S(=O)(=O)c1cc(Cl)ccc1Cl	0.2	-4	12	87*	81*	0.1
CCCNc1nc(OCC(F)(F)F)nc(OCC(F)(F)F)n1	0.7	-3	3	14	34	0.9
Cc1ccc(S(=O)(=O)CNC(=S)c2cccc(C)c2)cc1	0.1	-7	-2	-90	94*	1.9
CCn1nnnc1SCC(=O)c1cccc(OC)c1	0.2	-8	9	42	76*	0.6
CCOC(=O)C1CCN(Cc2cnc(Oc3ccc(N)cc3)s2)CC1	0.6	8	5	62*	45	0.4
COC(=O)c1ccc(OCC(O)Cn2nnc3ccccc32)cc1 (configuration not stated)	0.2	13	2	82*	81*	0.2
CCC(=O)Nc1nc(C)c(C(=O)N2CCCCC2)s1	0.9	18	1	4	12	1
O=C1N[C@@H](Cc2ccccc2)C(=O)N1CCN1CCOCC1	1	2	2	-26	4	1.3
O=C(Cc1c(F)cccc1Cl)N1CCCC1	1.2	-36	-1	-16	-19	1.2
Cc1cc(C)cc(-n2c(C)cc(/C=N/NC(=O)CSc3ncccn3)c2C)c1	0.5	41*	18	44	46	0.6
O=C(NCc1ccc2c(c1)OCO2)C1CC(c2ccc(Cl)cc2)=NO1 (configuration not stated)	0.7	2	15	0	26	1
CCC(C)[C@H](NC(=O)NCc1ccc(Cl)cc1)C(=O)OC (some centres not stated)	0.5	-7	8	22	52*	0.8
Cn1c(=O)cc(OCCCC(=O)NC2CCCC2)c2ccccc21	0.9	3	27	-12	10	1.1
COc1ccc(-c2nc3nc(C)cc(=O)n3[nH]2)cc1	1	6	6	7	2	0.9
Cc1ccc(NC(=O)Nc2ccc(F)cc2)nc1	0.4	1	15	11	57*	0.9
O=C(O)c1ccccc1NCc1ccncc1	1	-2	0	76*	1	0.2
